# PKM2 act: qHTS Assay for Activators of Human Muscle isoform 2 Pyruvate Kinase; Pyruvate kinase PKM (Homo sapiens), P14618; purified PKM2, Kinase-Glo ATP luminescence, activation; response scale: 0% is enzyme alone, no compound; Potency, µM (top dose mostly 57.5 µM), inactives show at the top dose activation, hits mostly activators; 260,000 compounds, 0.34% hits; also: potency is read from the fitted curve at half-maximal effect; nearly all actives have a fitted effect of over 55% in size
# Target sequence (P14618 whole entry, looked up, canonical isoform): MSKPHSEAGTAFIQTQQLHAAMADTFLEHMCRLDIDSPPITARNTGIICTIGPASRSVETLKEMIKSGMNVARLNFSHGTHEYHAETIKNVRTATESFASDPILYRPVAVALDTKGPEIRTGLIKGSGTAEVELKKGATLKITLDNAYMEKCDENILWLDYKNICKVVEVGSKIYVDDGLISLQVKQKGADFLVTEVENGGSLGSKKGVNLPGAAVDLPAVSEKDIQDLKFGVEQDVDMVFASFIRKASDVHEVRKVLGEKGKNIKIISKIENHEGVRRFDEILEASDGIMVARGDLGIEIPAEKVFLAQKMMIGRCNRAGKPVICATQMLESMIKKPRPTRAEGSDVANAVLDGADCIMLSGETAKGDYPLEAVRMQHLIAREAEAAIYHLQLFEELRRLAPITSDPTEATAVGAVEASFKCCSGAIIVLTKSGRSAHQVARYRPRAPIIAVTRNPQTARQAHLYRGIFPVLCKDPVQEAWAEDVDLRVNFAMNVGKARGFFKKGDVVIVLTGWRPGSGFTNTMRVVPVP
#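 hPK-M2, >95% pure; 0.1 mM ADP / 0.5 mM PEP final; imidazole pH7.2 buffer w/ 7 mM MgCl2, 50 mM KCl; 1 h RT; Kinase-Glo lum. Intermediate enzyme activity for dual inhibitor/activator qHTS.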
# PI4K2A inh: qHTS for small molecular inhibitors of PI4K2A. Phosphatidylinositol 4-kinase type 2-alpha (Homo sapiens), Q9BTU6. purified PI4K2A, ADP-Glo luminescence, 1 h; stronger effect = lower value. activity change, negative = inhibition, % at 76.9 µM. 420,000 compounds, 0.13% hits; in the data active = activity change below about -50%; inconclusive = mostly about -30% to -49%;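 also: -100% = wells without enzyme as full effect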
#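 Compounds are screened against recombinant PI4K2A using PI as substrate and ATP, the latter dispensed at 300 microM. Reactions run one hour at ambient temperature before ADP-Glo detection; full inhibition defined by wells lacking enzyme.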
# TrxR1 substrate: qHTS Assay for Substrates of Mammalian Selenoprotein Thioredoxin Reductase 1 (TrxR1): qHTS | Thioredoxin reductase 1, cytoplasmic (Rattus norvegicus), O89049 | purified TrxR1 substrate turnover, NADPH consumption readout | Potency, µM (doses to about 114 µM), for inactives: at the top dose activity change, negative = substrate turnover | 390,000 compounds, 0.01% hits | AID 588456, 2011; also: potency is read from the fitted curve at half-maximal effect; nearly all actives have a fitted effect of over 50% in size
#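 Rat TrxR1, dispensed at 90 nM, was prereduced with 400 uM NADPH (final) for 5 min at ~22 deg C, then incubated with compound 15 min before 400 uM selenite. A first-read NADPH fluorescence drop versus no-compound background flagged substrates.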
# GALK inh: qHTS Assay for Inhibitors of Human Galactokinase (GALK). Potency, µM (series often up to 57.5 µM), for inactives: top-dose activity change, negative = inhibition, usual class: inhibitors. Purified GALK, Kinase-Glo residual ATP luminescence. P51570. 270,000 compounds, 0.007% hits. AID 1868, 2009; also: potency is read from the fitted curve at half-maximal effect
#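 Galactose (100 uM) and ATP (35 uM) were turned over by 5 nM GALK for 1 h at RT. Kinase-Glo Plus then converted the remaining ATP into a luminescent signal.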
# TrxR1 inh: qHTS Assay for Inhibitors of Mammalian Selenoprotein Thioredoxin Reductase 1 (TrxR1): qHTS; Thioredoxin reductase 1, cytoplasmic (Rattus norvegicus), O89049; recombinant rTrxR1, NADPH fluorescence consumption, selenite substrate; Potency, µM (top dose mostly 114 µM), inactives show at the top dose activity change, negative = inhibition, most hits filed as inhibitors; 390,000 compounds, 1% hits; AID 588453, 2011; also: potency is read from the fitted curve at half-maximal effect; nearly all actives have a fitted effect of over 65% in size
#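 Rat TrxR1 (90 nM in the dispensed reagent) was pre-reduced with 400 uM NADPH for 5 min at room temperature, then incubated with compound for 15 min. After 400 uM selenite was added, NADPH fluorescence (Ex 340/Em 450 nm) was followed for 8 min.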
# Starred values were filed as active, the others as inactive; i = inactive; ? = inconclusive; · = not tested or not shown; ! = not confirmed by another sample; [ ] = another dose, or the depositor's remark. Rows were chosen to be rich in hits. Some 1.2% of all compounds tested hit in one or more screens of this group. Unless noted, calls follow the shape of the dose curve; as a rule, active = well fitted curve in the direction sought with a large enough effect; inconclusive = small, poorly fitted or top-dose-only effect, or another doubt; inactive = no such curve, though single readings can be large; an effect the other way counts as inactive or inconclusive. Unless noted, % is scaled to controls: 0 for no effect and ±100 for the full control effect.
SMILES,PKM2 act,PI4K2A inh,TrxR1 substrate,GALK inh,TrxR1 inh
Cc1cc(Cl)ccc1OCC(=O)N(Cc1ccco1)c1c(N)n(Cc2ccccc2)c(=O)[nH]c1=O,·,2.0,-2.8%,·,50.1µM*
COc1ccc(C(C#N)c2ccc(=O)[nH]n2)cc1 (stereo unspecified),2.8%,-62.2*,4.2%[57.1 µM],3.4%,7.5%[57.1 µM]
O=C(Nc1ccc(Oc2ccccc2)cc1)c1ccc(F)c(S(=O)(=O)N2CCN(c3cccc(Cl)c3)CC2)c1,·,-3.0,-0.3%[57.1 µM],·,24.5%[57.1 µM]
COc1ccc(NC(=O)c2noc3c2CCC3)cc1,-28.3%,-13.8,-3.7%[57.1 µM],-1.2%,-24.5%[57.1 µM]
COc1ccc(N=Cc2nc(-c3ccccc3)oc2OC(C)=O)cc1,-0.2%,-1.5,7.2%,3.9%,12.6µM*
CN1CCN(C2=C(NS(=O)(=O)c3ccccc3)C(=O)c3ccccc3C2=O)CC1,0.1%[0.46 µM],-14.4,-11.1%,2.9%,-32.8%
CCCCCCN(C(=O)CCl)c1ccccc1,-9.5%,0.2,-3.3%,3.9%,17.8µM*
Cc1ccc2nc(-c3ccc(C)o3)c(Nc3ccccc3)n2c1,·,·,23.6%,·,17.8µM*
COc1ccc(C(C2C(=O)CC(C)(C)CC2=O)C2C(=O)CC(C)(C)CC2=O)cc1COCC(F)(F)F,16.1%,-8.9,4.1%,-0.5%,7.94µM*
CN(C)CC(CCC(CN(C)C)C(=O)c1ccccc1)C(=O)c1ccccc1 (stereo unspecified),10.9%,4.7,4.2%[57.1 µM],-2.4%,2.82µM*
Cc1c(Cl)cccc1NC(=O)CCn1c(=O)c2cccn2c2ccccc21,·,1.3,-1.5%,·,9.3%
Nc1ncnc(Sc2ccccc2)c1[N+](=O)[O-],1.3%,-6.0,7.1%,-0.6%,25.5%
Cc1nc2sccn2c(=O)c1S(=O)(=O)Nc1cccc(Cl)c1C,7.08µM*,-2.2,2.7%[57.1 µM],·,18.2%[57.1 µM]
Cc1ccc(NS(=O)(=O)c2ccc3c(c2)CC(=O)N3)cc1C,14.1µM*,-2.0,12.4%[57.1 µM],·,20.6%[57.1 µM]
O=C(Cn1nnc(-c2ccccc2F)n1)Nc1ccc(F)cc1F,·,-0.4,·,·,·
Cn1c(=O)c2c(nc(N3CCOCC3)n2Cc2cccc(Br)c2)n(C)c1=O,·,2.5,-7.4%,·,4.6%
O=C(OCn1ncc(Br)c(Br)c1=O)c1ccccc1Cl,0.9%,-0.7,7.2%,-9.1%,?
O=C(COC(=O)c1ccc(S(=O)(=O)N2CCCCC2)cc1)NCc1ccco1,-0.6%,-5.1,6.7%[57.1 µM],-1.3%,21.6%[57.1 µM]
O=C(Nc1ccc(-c2nc3ncccc3o2)cc1)c1ccc(Br)o1,-1.9%,-23.7,47.9%,1.1%,-22.5%
O=C(Nc1ccc(N2CCOCC2)nc1N1CCOCC1)c1cccc(C(F)(F)F)c1,-4.3%,0.1,7.7%[57.1 µM],2.4%,10.9%[57.1 µM]
CCc1cccc(C)c1NC(=O)c1ccoc1C,17.2%,-4.3,-1.4%,1.8%,20µM*
Cc1ccc(Cl)cc1NC(=O)C1COc2ccccc2O1 (stereo unspecified),1.4%,-22.0,4.8%[57.1 µM],0.0%,3.8%[57.1 µM]
COc1ccc(NC(=O)CSc2ccc(-c3ccco3)nn2)cc1OC,17.9%,-4.0,-1.8%,-2.8%,35.5µM*
CC(C)n1nnnc1C1(C)CN(S(C)(=O)=O)CC(=O)N1Cc1cccc(C(F)(F)F)c1 (stereo unspecified),·,0.3,·,·,·
Cc1ccc(S(=O)(=O)N2CCN(c3nc(-c4ccnnc4)nc4ccccc34)CC2)cc1,·,·,8.7%,·,?
SMILES,PKM2 act,PI4K2A inh,TrxR1 substrate,GALK inh,TrxR1 inh
CCOC(=O)[C@@]12CCCC3=C1N(CCC3)C(=O)[C@H]2CC(=O)N1CCOCC1,·,5.5,·,·,·
Cc1ccccc1OCCOc1ccccc1C=C(C#N)C#N,-3.2%,·,·,0.0%,·
COCCCNC(=O)COc1ccc(S(=O)(=O)Nc2ccccc2)cc1,14.1µM*,-2.5,-6.4%,0.0%,2.7%[57.1 µM]
O=[N+]([O-])c1c(Nc2ccccn2)cc(Cl)c2nonc12,25.9%,?,-11.6%,·,1.26µM*
COc1ccc(C(=O)n2nnc3ccccc32)cc1Br,2.4%,0.1,7.3%,-0.2%,3.98µM*
CC(C)CCSc1cc(NCCO)c([N+](=O)[O-])c2nonc12,-2.7%,-2.3,5.4%[57.1 µM],8.2%,3.55µM*
COCCCNC(=O)c1c(NC(=O)c2nc(S(C)(=O)=O)ncc2Cl)sc2c1CCCC2,·,-2.3,6.2%,·,1.78µM*
CCC1=C2CC[C@H]3C(=O)NC(=O)[C@H]3[C@H]2[C@@]2(Cc3ccccc3)C(=NCC3CC3)OC(=O)N2C1=O,-2.9%,·,·,·,·
Cc1sc2nnn(CC(=O)N3CCN(C(=O)c4ccco4)CC3)c(=O)c2c1C,·,0.4,0.5%,·,?
N#Cc1ccccc1NC(=O)C(=O)NCC(c1cccnc1)N1CCc2ccccc21 (stereo unspecified),·,-1.1,4.5%,·,10.5%
COC(=O)c1c(NC(=O)c2cc(=O)c3ccc(C)c(C)c3o2)sc2c1CCCC2,·,-1.6,3.0%,·,22.3%
Cc1nnc(Sc2nc3ccccc3o2)c2ccccc12,5.3%,7.7,-1.1%,-2.1%,8.91µM*
O=C(/C=C/c1ccco1)Nc1sc2c(c1C(=O)O)CCC2,-12.5%,-4.6,-12.5%,0.7%,?
O=[N+]([O-])c1ccc(NCCCNS(=O)(=O)c2ccc(Cl)cc2)c(Cl)c1,14.1µM*,-6.7,-5.3%,1.6%,25.0%
Cc1ccc(CS(=O)Cc2ccc(C(=O)NC3CCCC(C)C3C)o2)cc1 (stereo unspecified),·,-0.9,8.1%,0.2%,44.7µM*
CCN(CC)C(=O)c1c(-c2ccccc2)c(-c2ccccc2)nn(CC)c1=O,·,-7.5,-2.9%,·,6.5%
CCC(=O)OCCNc1cc(SCCC(=O)OC)c2nonc2c1[N+](=O)[O-],4.6%,1.8,-17.2%,0.3%,8.91µM*
CC1(C)Cc2nc3oc4c(=S)nc[nH]c4c3cc2CO1,0.5%,1.2,-7.7%,2.6%,11.2µM*
CC(C)(C)C1C/C(=C/c2ccccn2)C(=O)/C(=C/c2ccccn2)C1 (stereo unspecified),13.0%,3.1,0.2%,1.4%,35.5µM*
Cc1ccc(-c2nc3ncccn3c2Nc2ccc3c(c2)OCCO3)o1,28.7%,-6.1,0.7%,-1.8%,39.8µM*
CC(CN1c2ccccc2Sc2ccccc21)N(C)C (stereo unspecified),-13.0%,1.8,16.9%[57.1 µM],-1.8%,11.9µM*!
Oc1c(N=Nc2ccccc2)sc2ccccc12,-19.2%,-14.3,-1.6%,7.9%,9.3%
CC1CCN(c2ccc(-c3cccc(NS(=O)(=O)c4ccc(F)cc4F)c3)nn2)CC1,·,-8.3,-13.2%[57.1 µM],·,-7.8%[57.1 µM]
Cc1nc(SCC(=O)N(C)Cc2ccco2)c2c(C)c(C)sc2n1,15.9%,-17.9,-7.2%,2.0%,22.4µM*

# Bioassay records from PubChem.
